This is a sample that favours compounds with a hit; in the whole collection about 2% have one here.
GalR3 antag: human GalR3 antagonism; 360,000 compounds, 0.44% hits; O60755; inhibition, % at 3 µM; HEK293 GalR3-CNG cAMP membrane potential fluorescence; galR3 body fused to GalR1 C-terminus;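 active means inhibition above the screen-wide average plus 3 SD, cut at about 13% in these data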;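 further: forskolin and galanin both at EC90 stimulate the cells; cAMP rise reported by CNG channel membrane potential dye signal; 0% = forskolin plus galanin with DMSO and 100% = forskolin alone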
Target sequence (O60755 1-299 limits assumed): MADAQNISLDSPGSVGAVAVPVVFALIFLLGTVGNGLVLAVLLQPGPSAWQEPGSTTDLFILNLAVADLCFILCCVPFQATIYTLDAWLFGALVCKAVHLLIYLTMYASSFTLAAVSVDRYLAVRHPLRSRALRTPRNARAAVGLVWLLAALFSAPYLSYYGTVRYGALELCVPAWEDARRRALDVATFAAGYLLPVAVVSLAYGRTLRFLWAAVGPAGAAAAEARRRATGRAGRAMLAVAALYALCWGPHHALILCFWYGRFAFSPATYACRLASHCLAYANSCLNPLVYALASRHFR
Jurkat NFkB inh: lowers PMA/ionomycin-induced NF-kB signal in Jurkat cells; AID 435003; PMA/ionomycin-induced NF-kB luciferase reporter, luminescence; inhibition, % at 4 µM; 330,000 compounds, 0.53% hits; in the data active means inhibition above about 50%
NR2F2 inh: inhibitors of human COUP-TFII (NR2F2) | AID 686940 | HEK293T NGFI-A luciferase reporter, luminescence | 370,000 compounds, 0.7% hits | inhibition, % at 8.6 µM | P24468;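 active means inhibition above a per-plate cutoff, mean inhibition of test wells between control levels plus 3 SD, cut at about 38% in these data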;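 further: cells cotransfected with COUP-TFII expression vector driving the NGFI-A reporter; 0% = median of COUP-TF2 test wells and 100% = reporter-only cells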
Target sequence (P24468 whole entry, looked up): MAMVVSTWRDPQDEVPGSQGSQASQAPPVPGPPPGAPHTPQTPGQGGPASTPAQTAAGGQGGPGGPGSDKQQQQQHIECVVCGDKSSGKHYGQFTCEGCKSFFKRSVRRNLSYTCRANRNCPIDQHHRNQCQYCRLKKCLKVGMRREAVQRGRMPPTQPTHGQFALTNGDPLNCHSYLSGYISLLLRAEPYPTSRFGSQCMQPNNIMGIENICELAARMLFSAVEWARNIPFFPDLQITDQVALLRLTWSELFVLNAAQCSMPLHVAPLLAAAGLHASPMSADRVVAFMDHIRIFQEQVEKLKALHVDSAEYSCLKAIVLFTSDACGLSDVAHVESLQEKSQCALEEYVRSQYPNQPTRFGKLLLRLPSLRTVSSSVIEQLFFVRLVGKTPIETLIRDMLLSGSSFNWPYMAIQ
697 NFkB inh: inhibitors of the PMA/ionomycin-induced NF-kB reporter in 697 B cells | 697 B-cell NF-kB luciferase reporter, 16 h | inhibition, % at 4 µM | 330,000 compounds, 0.33% hits | AID 435022; in the data active means inhibition above about 35%
Gli-Sufu block: antagonists of Gli-Sufu signaling. Sufu-KO-LIGHT fibroblasts, Gli luciferase reporter luminescence. inhibition, % at 5 µM. 340,000 compounds, 0.74% hits;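 active means inhibition above about 55%, limit read from the data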;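 further: 0% = DMSO-treated cells and 100% = wells with medium but no cells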
Jurkat NFkB conf: inhibitors of the PMA/ionomycin-induced NF-kB reporter in Jurkat cells, retest; shares compounds with Jurkat NFkB inh; Jurkat NF-kB luciferase, 16 h; inhibition, % at 4 µM; 2,700 compounds, 27% hits; AID 435020;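 active means inhibition reaching about 45% at 4 µM in either replicate, limit read from the data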;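 further: plate controls were PMA/ionomycin stimulated DMSO wells for no effect and unstimulated DMSO wells for full effect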
697 NFkB conf: inhibitors of the PMA/ionomycin-induced NF-kB reporter in 697 B cells, retest; shares compounds with 697 NFkB inh; 697 B-cell NF-kB luciferase, 16 h; inhibition, % at 4 µM; 2,000 compounds, 35% hits; in the data active means inhibition mostly above about 28%, no sharp cut-off; inactive means mostly below about 22%
Gli antag conf: confirmation of Gli-SUFU pathway antagonists. inhibition, % at 5 µM. 2,500 compounds, 40% hits. shares compounds with Gli-Sufu block. AID 602428. Sufu-KO-LIGHT cells, Gli luciferase reporter, luminescence;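 active means mean inhibition at 5 µM reaching about 45%, limit read from the data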;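 further: plate controls were DMSO-treated cells for no effect and wells lacking cells for full effect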
SufuKO cytotox: cytotoxic in Gli-SUFU antagonist counter-screen | cytotoxicity, % at 5 µM | 2,500 compounds, 32% hits | Sufu-KO-LIGHT cells cytotoxicity, ATP luminescence | shares compounds with Gli-Sufu block;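 active means mean cytotoxicity at 5 µM above about 25%, limit read from the data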;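 further: cells exposed to compound overnight for roughly 16 to 18 hours; plate controls were DMSO wells with cells for no effect and medium without cells for full effect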
Wnt3a counter: Wnt3a reporter inhibition counter-screen; shares compounds with Gli-Sufu block; Wnt-LIGHT cells, Wnt3a-driven luciferase reporter, luminescence; inhibition, % at 6.25 µM; 2,500 compounds, 20% hits; AID 651995;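 active means mean inhibition above about 25%, limit read from the data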
* = called active by the depositor; . = not tested or not shown.

SMILES | GalR3 antag | Jurkat NFkB inh | NR2F2 inh | 697 NFkB inh | Gli-Sufu block | Jurkat NFkB conf | Gli antag conf | SufuKO cytotox | Wnt3a counter | others
Cc1cc(C)cc(NS(=O)(=O)c2ccc(-c3cnc(C4CC4)o3)cc2)c1 | 4 | 56* | -49 | -52 | 55* | 55* | 51* | 57* | -14
CN(C)c1ccc(-c2n(C)c3ccccc3[n+]2C)cc1 | -2 | 76* | 37 | 42* | 80* | 60* | 82* | 36* | 27* | 697 NFkB conf=57*
COC(=O)CCC(=O)NC(=S)Nc1sc(C)c(C)c1C(N)=O | -2 | 65* | -41 | -41 | 54 | 50* | 50* | 51* | -31
Cc1c(C2(O)CCCCC2)[nH]c2ccc(C(F)(F)F)cc12 | -4 | -57 | -25 | -357 | -3 | . | . | . | . | 697 NFkB conf=-175
O=C1C=C(c2ccc3cc[nH]c3c2)C[C@@H](c2ccc3c(c2)OCO3)C1 | . | 53* | . | -24 | 59* | 19 | 32 | 14 | -59
O=C(Nc1ncc(Cc2ccc(SC(F)F)cc2)s1)c1ccc(OC(F)F)cc1 | 10 | 76* | -54 | -495 | 60* | 58* | 71* | 66* | 4 | 697 NFkB conf=-274
CCCCn1c(=O)[nH]c(=O)c2c1nc(-c1ccc(-c3ccccc3)cc1)n2C | -7 | 4 | -20 | 4 | 53 | . | 33 | 12 | -11
O=c1[nH]c(Nc2nc3ccccc3o2)nc2c1CCCC2 | -4 | 71* | -14 | -275 | 62* | -50 | 64* | 39* | 44* | 697 NFkB conf=-99
COc1ccccc1CNS(=O)(=O)c1ccc(-c2cc(C)no2)cc1 | -1 | 60* | 17 | -55 | 51 | 48* | 43 | 57* | -54
C/C(=N\NC(=O)C(C)Oc1ccc([N+](=O)[O-])cc1)c1ccccn1 (stereo not given) | -5 | 61* | -12 | -14 | 88* | 13 | 85* | 33* | 56*
CCOC(=O)c1c(C)[nH]c(C(=O)N/N=C/c2ccc(Br)cc2)c1C | -4 | 79* | -64 | -72 | 52 | 46 | 50* | 61* | -18
Cc1ccc2c(c1)COc1c3ccc(C(=O)N[C@@H](C)CO)cc3nn1-2 | -4 | -120 | -59 | -290 | -29 | . | . | . | . | 697 NFkB conf=-271
COc1cccc(/C=N/Nc2ncnc3c2ncn3Cc2ccccc2)c1O | -2 | 63* | -12 | -34 | 51 | 67* | 78* | 32* | 69*
Cc1ccsc1/C=N/Nc1nc2ccccc2s1 | -2 | -198 | -36 | -342 | -68 | -98 | . | . | . | 697 NFkB conf=-273
Cc1nn(-c2ccccc2)c(C)c1/C=N/NC(=O)c1cc(-c2cccs2)[nH]n1 | 1 | 53* | -66 | 45* | 50 | 57* | 61* | 60* | -62 | 697 NFkB conf=51*
CNc1ccccc1C(C)(C)c1cc(-c2cccc(OC)c2)no1 | -10 | 51* | 32 | -27 | 71* | 27 | 76* | 42* | 22
CC1(C)CC(N2CCN(c3ccccc3)CC2)=CC(=[N+]2CCCC2)C1 | -1 | 57* | 33 | 5 | 83* | 28 | 86* | 35* | 38*
Clc1ccc(-c2cn3ccccc3n2)cc1 | -13 | -177 | -29 | -290 | -69 | -114 | . | . | . | 697 NFkB conf=-248
Cn1cc(/C=C/C(=O)c2ccccc2)c2ccccc21 | -2 | -170 | -26 | -272 | -76 | -41 | . | . | . | 697 NFkB conf=-118
COC(=O)c1cnc(Oc2ccc(NC(=O)NC(=O)c3c(F)cccc3F)cc2)cc1C(F)(F)F | -4 | 41 | -5 | 1 | 0 | . | . | . | .
Nc1ccc(C(=O)Nc2cccc3ncccc23)cc1 | 0 | 5 | -17 | 0 | -7 | . | . | . | .
O=C1CSc2ccc(C(=O)N3CCCC(C(=O)N4CCCC4)C3)cc2N1 (stereo not given) | . | . | -2 | . | . | . | . | . | .
COc1ccc(C(=O)NCCSc2ccccc2)cc1 | 6 | -212 | -22 | -204 | -97 | -99 | . | . | .
Cc1nc2ccccc2n1-c1nc(-c2ccco2)cc(C(F)(F)F)n1 | -6 | 83* | -12 | -43 | 68* | 30 | 78* | 20 | 77*
O=C(Cn1cc(C(F)(F)F)ccc1=O)N/N=C/c1ccc(Cl)c(Cl)c1 | -4 | 9 | 10 | -5 | 50 | . | 17 | 8 | -49
SMILES | GalR3 antag | Jurkat NFkB inh | NR2F2 inh | 697 NFkB inh | Gli-Sufu block | Jurkat NFkB conf | Gli antag conf | SufuKO cytotox | Wnt3a counter | others
CCOc1ccc(N(CC(=O)Nc2c(C)n(C)n(-c3ccccc3)c2=O)S(=O)(=O)c2cc(OC)ccc2OC)cc1 | . | . | -4 | . | . | . | . | . | .
Cc1[nH]c2ccccc2c1/C=C/c1cc[n+](C)cc1 | -1 | . | 16 | . | 20 | . | . | . | .
Cc1oc(-c2ccc(-c3ccccc3)cc2)nc1CN(C)C1CCOC1 (stereo not given) | -7 | -51 | -13 | -311 | -75 | . | . | . | . | 697 NFkB conf=-339
COc1ccc(/C=N\NC(=O)c2sccc2C)cc1Cn1nc(C)cc1C | 1 | 3 | -126 | 39* | 42 | . | . | . | . | 697 NFkB conf=44*
COc1ccc(-c2nc(CS(=O)CC(=O)NCc3ccco3)c(C)o2)cc1 (stereo not given) | . | 17 | 7 | 9 | -3 | . | . | . | .
O=C(O)c1cccc(COc2ccc(CO)cc2Cl)c1 | -10 | 94* | -6 | 75* | -141 | 89* | . | . | . | 697 NFkB conf=59*
CC(=Nc1ccc(C)cc1)c1sc2ccccc2c1O | -3 | -152 | -67 | -387 | 61* | -77 | -84 | 54* | 28* | 697 NFkB conf=-144
COc1cc2c(c(OC)c1OC)-c1ccc(OC)c(=O)cc1[C@@H](N(C)CC#CCO)CC2 | -5 | 63* | -62 | -244 | 66* | 62* | 58* | 62* | 41*
O=C(N=Nc1c(O)[nH]c2ccc(Br)cc12)c1ccccc1-n1cccc1 | -9 | 71* | -37 | 13 | 57* | 39 | 32 | 34* | -59
Cn1c(-c2ccccc2F)cc2onc(-c3ccccc3)c2c1=O | -4 | -232 | -54 | -349 | -57 | -98 | . | . | . | 697 NFkB conf=-403
CCCCC(=O)NC(c1ccc(Cl)cc1Cl)c1ccc2cccnc2c1O (stereo not given) | -9 | 51* | 12 | -25 | 86* | 75* | 83* | 34* | 82*

Assay outcomes: PubChem BioAssay, several laboratories
